Screening results from PubChem.
Only some compounds are listed: those with a hit (about 4.7% of all), similar ones and a draw of the others.
D1 antagonist: human D1 dopamine receptor antagonism | P21728 | HEK293 TREx D1 cells, calcium flux, dopamine EC80; stronger effect = lower value | activity change, negative = inhibition, % at 10 µM | 360,000 tested, 3.2% active | AID 504652; in the data active means activity change below about -30%; further: on the % scale 0 is the no-effect control and ±100 the full control effect
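Inducible Hek293 Trex D1 cells (tetracycline, overnight, 30 C). Calcium dye 30–90 min RT. Antagonist mode: EC80 dopamine added after 180 s compound read.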
D1 ag: human D1 receptor agonism. P21728. HEK293 T-REx D1 cells, calcium flux, agonist mode. activation, % at 2 µM. 360,000 tested, 1% active; further: 0% is about no effect
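Inducible HEK293 T-REx D1 cells, force-coupled to calcium signalling, were plated at 4000 cells/well with tetracycline and held overnight at 30 C. After no-wash calcium dye loading, compound-evoked calcium rise over 180 s flagged agonists.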
D1 PAM: enhances dopamine response at the human D1 receptor; P21728; AID 504651; potentiation, % at 10 µM; 360,000 tested, 0.036% active; HEK293 TREx D1 cells, calcium flux, dopamine EC20 potentiation; in the data active means potentiation above about 30%; further: 0% is about no effect
TRHR enhancer-1: allosteric enhancers of human TRH receptor; TRHR cells, fluo-8 calcium fluorescence, EC20 TRH enhancement; AID 493056; 360,000 tested, 0.66% active; P34981; enhancement, % at 2 µM; in the data active means enhancement above about 30%; further: 0% is about no effect
Target sequence (P34981 whole entry, looked up): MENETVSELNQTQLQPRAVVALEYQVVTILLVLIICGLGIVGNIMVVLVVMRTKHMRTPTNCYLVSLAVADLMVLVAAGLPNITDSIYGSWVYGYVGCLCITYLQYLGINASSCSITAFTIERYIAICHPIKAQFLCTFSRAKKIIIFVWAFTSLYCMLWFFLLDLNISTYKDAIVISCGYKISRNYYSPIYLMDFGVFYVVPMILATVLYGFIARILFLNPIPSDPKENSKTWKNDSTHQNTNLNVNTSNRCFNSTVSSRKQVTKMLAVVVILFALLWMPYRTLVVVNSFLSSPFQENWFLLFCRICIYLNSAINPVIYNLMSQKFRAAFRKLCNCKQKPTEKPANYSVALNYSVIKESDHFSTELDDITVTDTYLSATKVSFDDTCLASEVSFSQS
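Enhancer read-out: after compound pinning and an initial kinetic agonist-mode read, an EC20 of TRH (10 nM final) was injected and fluo-8 calcium signal (Ex 480/Em 530) followed at 1 s/cycle for 100 cycles in TRHR-expressing cells.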
TRHR agonist-1: TRH receptor (human) agonism; TRHR cells, calcium flux fluo-8, FDSS agonist mode; activation, % at 2 µM; 360,000 tested, 0.18% active; AID 493084; further: 0% is about no effect
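In this calcium-flux screen, cells bearing human TRHR are dye-loaded with fluo-8, baselined for 10 cycles, then exposed to library compounds; positive kinetic calcium responses during the agonist phase mark hits, with TRH as control.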
TRHR enhancer-2: confirmation of human TRH receptor allosteric enhancers. shares compounds with TRHR enhancer-1. TRH receptor cell assay, enhancer confirmation qHTS. AID 493076. 970 tested, under 10 active. activity change, negative = inhibition, % at 46.1 µM; active means well fitted curve in the direction sought with a large enough effect; inconclusive means small, poorly fitted or top-dose-only effect, or another doubt; inactive means no such curve, though single readings can be large; an effect the other way counts as inactive or inconclusive;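 further: compound effect scored on response to added TRH at EC20 of 10 nM; 0% is about no effect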
TRHR agonist-2: confirmation of human TRH receptor agonists; shares compounds with TRHR enhancer-1; TRHR-expressing cells, agonist activation read-out; Potency, µM (highest dose often 46.1 µM), for inactives: top-dose activation, actives largely listed as activators; 970 tested, 8% active; AID 493078; active means well fitted curve in the direction sought with a large enough effect; inconclusive means small, poorly fitted or top-dose-only effect, or another doubt; inactive means no such curve, though single readings can be large; an effect the other way counts as inactive or inconclusive; further: potency means the concentration at half of the fitted maximal effect; 0% is about no effect; nearly all actives have a fitted effect of over 75% in size
* = called active by the depositor; ? = inconclusive; / = no result given. Unless noted, no stated cut-off is given here; in the data, active means activation above about 30%; inactive means the rest.

SMILES | D1 antagonist | D1 ag | D1 PAM | TRHR enhancer-1 | TRHR agonist-1 | TRHR enhancer-2 | TRHR agonist-2
CCOC(=O)C1=C(O)/C(=C/c2cc(OC)c(O)c(OC)c2)SC1=Nc1ccc(OC)cc1 | -63.6* | 17.1 | -13.6 | 8.2 | 27.4 | -0.7 | ?
COc1ccccc1C(=O)N1CCN(Cc2cn[nH]c2-c2ccc(F)cc2F)CC1 | -3.9 | 1.6 | 1.5 | 57.0* | -0.8 | -5.1 | -0.4%
Cc1nc2ccc(C(=O)Nc3ccccc3Cl)cc2s1 | -9.4 | -0.9 | -4.7 | 51.2* | -0.9 | 3.0 | 0.8%
C=C(C)Cn1c(=O)c2c(nc3n2CCN3c2cc(C)cc(C)c2)n(C)c1=O | 1.6 | -0.5 | -0.8 | 8.4 | 0.1 | / | /
Cc1ccc(N2C(=O)C(CC(=O)Nc3ccccc3)N(CCC3=CCCCC3)C2=O)cc1 (centres undefined) | 7.9 | 12.1 | -3.2 | -1.2 | -1.2 | / | /
COC(=O)N/N=C\c1c(C)nn(-c2ccccc2)c1Cl | -7.4 | 1.6 | 0.5 | -2.5 | 0.2 | / | /
CCN(CC)c1ccc(/C=N/NC(=O)c2cccc(S(=O)(=O)N3CCOCC3)c2)c(O)c1 | -29.0 | 12.1 | -4.3 | -1.5 | 39.3* | 2.6 | ?
COc1ccc(CNC(=O)c2ccc3nc(CCc4ccccc4)oc3c2)cc1OC | -5.2 | 22.4 | -2.9 | 7.0 | 0.1 | / | /
O=C(Nc1ccccc1F)c1oc2ccccc2c1NC(=O)C12CC3CC(CC(C3)C1)C2 | 7.6 | 2.2 | 2.7 | 12.5 | 0.6 | / | /
CCn1c(SCc2ccc(F)cc2Cl)nnc1-c1nonc1NC(C)=O | -26.2 | 8.0 | -2.1 | -12.2 | -2.0 | / | /
COC(=O)c1ccc(/C=C/c2nc3ccccc3c(=O)[nH]2)cc1 | -12.1 | 0.2 | 4.4 | -5.6 | 38.3* | -1.5 | -0.7%
Cc1ccccc1Nc1nn2c(=O)c3ccc(C(=O)NCc4ccccc4)cc3nc2s1 | 11.5 | -0.6 | -5.3 | -0.1 | 0.3 | / | /
CCc1cc(CN2CCOCC2)c(NC(=O)c2ccccc2)s1 | -12.2 | -0.2 | -3.1 | 63.7* | 0.7 | -7.6 | 1.4%
Cc1ccc(C(=O)Nc2cnc3ccccc3c2)cc1 | 0.6 | 0.8 | -1.5 | -0.9 | -0.2 | / | /
CC(C)CCNC(=O)Nc1cc(C(=O)NCc2cccc(F)c2)ccc1N1CCCC1 | -6.1 | 3.0 | 0.5 | -3.9 | -1.5 | / | /
Cc1[nH]nc2c1C(c1c[nH]c3ccccc13)C(C#N)=C(N)O2 (centres undefined) | -4.1 | 4.6 | -4.7 | 51.4* | 0.0 | -0.2 | 0.8%
CCOC(=O)NC1(C(F)(F)F)NC(=O)N(c2ccc(C)c(C)c2)C1=O (centres undefined) | 20.0 | -0.2 | 2.2 | 7.6 | 0.0 | / | /
Cc1ccccc1CSCCNC(=O)CN(c1ccccc1)S(=O)(=O)N(C)C | -12.1 | 1.7 | -0.6 | -9.8 | -0.7 | / | /
O=C(Nn1cnnc1)c1cccc(S(=O)(=O)N2CCOCC2)c1 | 1.2 | 6.8 | 0.1 | 5.0 | 102.1* | 4.7 | -0.7%
Cc1nn(CCCC(=O)Nc2ccccn2)c(C)c1[N+](=O)[O-] | 17.0 | 2.2 | -0.1 | 47.2* | 0.0 | -4.0 | 1.0%
Cc1ccccc1-n1c(C)nnc1SCc1nc2ccccc2s1 | -3.6 | 1.5 | -3.8 | -3.4 | -0.3 | / | /
N#CC1=C(N)Oc2cc(O)c(Cl)cc2C1c1cccnc1 (centres undefined) | 6.8 | 59.7* | 1.7 | -1.1 | 64.5* | 5.3 | ?
FC(F)(F)c1cnc2c(c1)[nH]c(=S)n2-c1ccc(Cl)cc1 | -15.9 | 8.7 | 12.7 | -0.9 | 4.5 | / | /
COc1cccc(N2CCN(C(=O)c3cc4cc5cc(C)ccc5nc4s3)CC2)c1 | -16.0 | 1.0 | -1.9 | -0.1 | 0.0 | / | /
COCCCn1c(=O)c2sccc2n2c(CCCC(=O)NC3CCC(C)CC3)nnc12 (centres undefined) | -21.2 | 1.3 | -3.8 | 2.7 | -0.1 | / | /
COc1cccc(/C=C2\SC(=S)N(C(C)C(=O)NC3C=CS(=O)(=O)C3)C2=O)c1 (centres undefined) | -14.7 | 0.2 | -2.8 | 50.4* | -0.2 | 4.8 | 1.8%
O=C(c1cc2ccccc2oc1=O)N1CCCCCCC1 | -11.9 | 2.6 | 1.9 | 56.4* | 0.0 | -4.3 | -0.6%
O=C(CCC1N=C2c3ccccc3N=C(SCc3cccc(Cl)c3)N2C1=O)NCc1ccco1 (centres undefined) | 2.6 | 1.9 | -6.7 | 49.5* | -0.1 | -6.1 | ?
